Measurements taken from the supplement of paper PMC11732987, “Enantioselective OTUD7B fragment discovery through chemoproteomics screening and high-throughput optimisation” (Communications Chemistry, 2025).

Experiments:
Test in all cases: log2 ratio of Biotin-Ahx-Ub-VS probe labelling (fragment/DMSO); higher = less target engagement (more negative = stronger competition), active = hit call of the paper (q ≤ 0.05, log2 ratio ≤ -1)
Conditions in all cases: compound concentration: 200 uM; treatment time: 3 h
USP19 = biological target: T1, USP19 (UniProt O94966)
T1 sequence (whole entry): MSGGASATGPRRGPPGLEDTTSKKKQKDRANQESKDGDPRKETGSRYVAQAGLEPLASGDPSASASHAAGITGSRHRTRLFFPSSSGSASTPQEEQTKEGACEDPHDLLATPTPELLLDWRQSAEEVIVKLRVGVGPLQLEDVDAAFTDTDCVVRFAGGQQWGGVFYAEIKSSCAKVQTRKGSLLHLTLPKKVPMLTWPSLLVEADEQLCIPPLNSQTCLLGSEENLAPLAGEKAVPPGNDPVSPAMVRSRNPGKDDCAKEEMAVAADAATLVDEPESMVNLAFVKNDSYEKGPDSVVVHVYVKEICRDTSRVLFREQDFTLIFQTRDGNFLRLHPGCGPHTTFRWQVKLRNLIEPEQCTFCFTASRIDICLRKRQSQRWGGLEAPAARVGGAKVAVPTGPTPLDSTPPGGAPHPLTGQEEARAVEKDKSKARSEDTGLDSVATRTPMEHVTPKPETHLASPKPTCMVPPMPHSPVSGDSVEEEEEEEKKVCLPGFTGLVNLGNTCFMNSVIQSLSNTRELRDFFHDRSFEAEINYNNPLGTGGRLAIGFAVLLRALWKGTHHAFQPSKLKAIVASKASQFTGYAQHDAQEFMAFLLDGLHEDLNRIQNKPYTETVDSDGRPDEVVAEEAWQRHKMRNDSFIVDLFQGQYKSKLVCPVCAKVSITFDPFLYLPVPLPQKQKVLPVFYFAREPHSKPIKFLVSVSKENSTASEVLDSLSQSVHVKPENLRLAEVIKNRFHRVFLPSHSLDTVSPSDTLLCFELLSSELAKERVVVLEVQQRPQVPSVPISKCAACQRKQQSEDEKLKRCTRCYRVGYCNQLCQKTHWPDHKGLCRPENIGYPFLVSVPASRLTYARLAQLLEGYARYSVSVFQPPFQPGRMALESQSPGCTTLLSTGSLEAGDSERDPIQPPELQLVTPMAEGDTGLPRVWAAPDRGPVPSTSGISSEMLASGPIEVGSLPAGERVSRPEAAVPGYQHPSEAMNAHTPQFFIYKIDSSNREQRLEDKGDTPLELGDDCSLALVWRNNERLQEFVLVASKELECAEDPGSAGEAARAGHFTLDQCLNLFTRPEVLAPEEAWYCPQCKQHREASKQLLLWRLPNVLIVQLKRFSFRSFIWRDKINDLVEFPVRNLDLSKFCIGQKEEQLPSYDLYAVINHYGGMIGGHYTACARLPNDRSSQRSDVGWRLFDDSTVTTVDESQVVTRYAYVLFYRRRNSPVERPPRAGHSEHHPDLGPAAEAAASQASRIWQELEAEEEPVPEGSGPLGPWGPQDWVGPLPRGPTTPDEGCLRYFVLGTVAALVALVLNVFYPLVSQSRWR
Method in brief: (§1)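 The table lists average log2 ratios of fragment over vehicle, from an unpaired t-test on global-median-normalised Spectronaut label-free quantities. Proteins with ≥2 unique peptides were used. Samples were HEK293T lysate (495 µg) treated in triplicate with fragment at 200 µM or vehicle for 3 h, then with Biotin-Ahx-Ub-VS (0.5 µM final) for 1 h, with labelled DUBs NeutrAvidin-enriched and run by diaPASEF LC-MS/MS.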

USP22 = biological target: T2, USP22 (UniProt Q9UPT9)
T2 sequence (whole entry): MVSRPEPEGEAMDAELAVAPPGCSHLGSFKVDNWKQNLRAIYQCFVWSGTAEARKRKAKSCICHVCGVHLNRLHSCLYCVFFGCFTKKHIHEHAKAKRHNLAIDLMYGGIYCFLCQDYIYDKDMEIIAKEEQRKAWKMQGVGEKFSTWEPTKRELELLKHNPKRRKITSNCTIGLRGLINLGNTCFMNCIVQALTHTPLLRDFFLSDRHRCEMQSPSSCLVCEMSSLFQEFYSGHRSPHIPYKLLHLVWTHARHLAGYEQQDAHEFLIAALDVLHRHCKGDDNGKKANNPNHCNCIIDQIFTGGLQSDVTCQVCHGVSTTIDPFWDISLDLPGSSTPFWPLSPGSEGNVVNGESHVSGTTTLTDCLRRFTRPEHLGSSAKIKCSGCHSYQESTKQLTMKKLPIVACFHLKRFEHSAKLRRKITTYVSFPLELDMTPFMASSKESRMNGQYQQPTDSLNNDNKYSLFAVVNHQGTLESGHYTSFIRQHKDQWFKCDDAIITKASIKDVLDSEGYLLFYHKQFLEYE
Method in brief: as §1

USP24 = USP24 (UniProt Q9UPU5)
Chain of USP24 (Q9UPU5 whole entry): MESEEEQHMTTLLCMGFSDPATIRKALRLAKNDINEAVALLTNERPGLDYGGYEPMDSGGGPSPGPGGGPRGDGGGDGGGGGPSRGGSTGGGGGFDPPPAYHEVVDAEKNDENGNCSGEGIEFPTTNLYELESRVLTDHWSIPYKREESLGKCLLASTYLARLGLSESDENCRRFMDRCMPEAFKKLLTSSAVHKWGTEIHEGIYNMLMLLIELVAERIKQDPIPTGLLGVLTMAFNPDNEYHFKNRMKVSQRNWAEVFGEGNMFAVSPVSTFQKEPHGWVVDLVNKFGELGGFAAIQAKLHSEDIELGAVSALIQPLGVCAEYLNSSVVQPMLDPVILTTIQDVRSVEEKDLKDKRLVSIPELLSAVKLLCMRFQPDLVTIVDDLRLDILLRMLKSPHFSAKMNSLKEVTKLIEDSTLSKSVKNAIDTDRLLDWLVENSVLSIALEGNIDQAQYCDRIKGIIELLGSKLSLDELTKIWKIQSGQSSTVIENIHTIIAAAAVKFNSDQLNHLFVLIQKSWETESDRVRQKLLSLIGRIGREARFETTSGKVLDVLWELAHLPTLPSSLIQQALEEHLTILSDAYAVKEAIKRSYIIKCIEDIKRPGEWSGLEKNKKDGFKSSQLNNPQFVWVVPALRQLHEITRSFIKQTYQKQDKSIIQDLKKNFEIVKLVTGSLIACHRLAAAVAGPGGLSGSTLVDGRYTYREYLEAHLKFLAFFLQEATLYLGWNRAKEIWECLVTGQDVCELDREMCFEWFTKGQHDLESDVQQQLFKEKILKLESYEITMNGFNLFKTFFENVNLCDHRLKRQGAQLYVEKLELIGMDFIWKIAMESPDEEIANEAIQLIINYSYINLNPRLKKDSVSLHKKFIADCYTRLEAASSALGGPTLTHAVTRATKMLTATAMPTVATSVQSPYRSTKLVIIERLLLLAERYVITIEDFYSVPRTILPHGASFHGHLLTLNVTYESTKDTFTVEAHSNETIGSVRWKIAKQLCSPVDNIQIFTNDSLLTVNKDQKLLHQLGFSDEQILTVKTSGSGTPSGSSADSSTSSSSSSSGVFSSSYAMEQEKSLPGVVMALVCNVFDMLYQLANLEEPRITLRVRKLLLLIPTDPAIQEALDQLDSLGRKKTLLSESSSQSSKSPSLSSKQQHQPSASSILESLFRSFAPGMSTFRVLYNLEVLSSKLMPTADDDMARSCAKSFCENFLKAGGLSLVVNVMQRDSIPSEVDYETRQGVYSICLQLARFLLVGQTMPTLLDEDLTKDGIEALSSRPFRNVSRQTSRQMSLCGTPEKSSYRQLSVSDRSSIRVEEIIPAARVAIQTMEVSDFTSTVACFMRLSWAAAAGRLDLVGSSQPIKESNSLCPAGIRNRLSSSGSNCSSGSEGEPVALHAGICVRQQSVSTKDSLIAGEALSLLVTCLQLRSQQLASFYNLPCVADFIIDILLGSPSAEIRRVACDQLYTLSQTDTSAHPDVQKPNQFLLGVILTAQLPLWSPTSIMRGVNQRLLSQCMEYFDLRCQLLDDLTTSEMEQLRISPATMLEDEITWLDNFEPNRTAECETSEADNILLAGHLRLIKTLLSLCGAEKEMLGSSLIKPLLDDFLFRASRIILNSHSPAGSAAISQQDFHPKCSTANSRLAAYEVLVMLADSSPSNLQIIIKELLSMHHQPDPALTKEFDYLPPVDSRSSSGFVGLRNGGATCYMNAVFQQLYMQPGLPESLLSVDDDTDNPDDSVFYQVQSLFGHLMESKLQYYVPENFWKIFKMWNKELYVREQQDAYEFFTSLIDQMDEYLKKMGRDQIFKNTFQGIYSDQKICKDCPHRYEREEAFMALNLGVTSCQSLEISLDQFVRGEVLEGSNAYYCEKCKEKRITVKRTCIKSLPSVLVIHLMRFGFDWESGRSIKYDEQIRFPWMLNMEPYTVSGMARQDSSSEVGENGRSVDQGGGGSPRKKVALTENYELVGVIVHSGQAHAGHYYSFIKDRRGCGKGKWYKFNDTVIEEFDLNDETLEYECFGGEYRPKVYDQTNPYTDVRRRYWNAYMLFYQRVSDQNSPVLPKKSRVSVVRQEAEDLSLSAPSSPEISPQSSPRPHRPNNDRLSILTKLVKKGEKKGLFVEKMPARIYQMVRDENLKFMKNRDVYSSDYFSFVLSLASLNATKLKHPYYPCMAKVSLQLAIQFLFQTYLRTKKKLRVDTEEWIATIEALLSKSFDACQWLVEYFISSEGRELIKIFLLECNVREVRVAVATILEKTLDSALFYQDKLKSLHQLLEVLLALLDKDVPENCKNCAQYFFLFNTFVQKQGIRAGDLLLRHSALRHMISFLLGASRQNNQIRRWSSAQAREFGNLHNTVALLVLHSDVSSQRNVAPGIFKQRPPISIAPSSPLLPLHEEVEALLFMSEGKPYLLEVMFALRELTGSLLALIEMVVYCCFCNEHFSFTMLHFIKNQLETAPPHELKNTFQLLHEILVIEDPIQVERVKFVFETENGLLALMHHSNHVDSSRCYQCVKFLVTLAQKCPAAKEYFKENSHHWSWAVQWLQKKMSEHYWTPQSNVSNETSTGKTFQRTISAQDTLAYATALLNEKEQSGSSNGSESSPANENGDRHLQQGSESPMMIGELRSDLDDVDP
Method in brief: as §1

USP25 = biological target: T3, USP25 (UniProt Q9UHP3)
T3 sequence (whole entry): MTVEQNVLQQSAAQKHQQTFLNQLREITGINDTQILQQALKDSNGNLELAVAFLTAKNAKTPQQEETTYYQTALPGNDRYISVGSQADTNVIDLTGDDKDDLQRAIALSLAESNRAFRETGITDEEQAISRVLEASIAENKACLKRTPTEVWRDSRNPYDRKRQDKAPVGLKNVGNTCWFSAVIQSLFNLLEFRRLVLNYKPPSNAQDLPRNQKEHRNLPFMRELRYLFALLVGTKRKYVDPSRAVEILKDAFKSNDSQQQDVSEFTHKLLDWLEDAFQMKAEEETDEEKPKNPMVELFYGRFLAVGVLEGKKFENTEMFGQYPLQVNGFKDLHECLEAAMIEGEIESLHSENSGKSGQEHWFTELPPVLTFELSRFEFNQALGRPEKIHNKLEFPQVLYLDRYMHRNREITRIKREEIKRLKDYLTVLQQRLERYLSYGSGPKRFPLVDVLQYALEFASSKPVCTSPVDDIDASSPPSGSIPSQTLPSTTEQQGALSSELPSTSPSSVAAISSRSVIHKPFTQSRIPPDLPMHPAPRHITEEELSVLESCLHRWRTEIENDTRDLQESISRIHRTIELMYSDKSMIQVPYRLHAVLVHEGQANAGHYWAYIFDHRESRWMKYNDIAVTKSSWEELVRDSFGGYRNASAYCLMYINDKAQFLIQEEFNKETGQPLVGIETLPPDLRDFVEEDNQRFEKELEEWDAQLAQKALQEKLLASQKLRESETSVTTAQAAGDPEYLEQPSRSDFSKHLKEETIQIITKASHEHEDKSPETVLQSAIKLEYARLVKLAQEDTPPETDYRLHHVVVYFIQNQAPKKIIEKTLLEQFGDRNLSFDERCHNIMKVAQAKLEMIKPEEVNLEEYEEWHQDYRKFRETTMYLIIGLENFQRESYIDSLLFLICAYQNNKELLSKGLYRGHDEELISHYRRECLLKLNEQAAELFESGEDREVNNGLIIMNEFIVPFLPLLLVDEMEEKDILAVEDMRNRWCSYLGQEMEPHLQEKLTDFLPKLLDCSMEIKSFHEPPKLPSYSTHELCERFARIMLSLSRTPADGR
Method in brief: as §1

USP28 = biological target: T4, USP28 (UniProt Q96RU2)
T4 sequence (whole entry): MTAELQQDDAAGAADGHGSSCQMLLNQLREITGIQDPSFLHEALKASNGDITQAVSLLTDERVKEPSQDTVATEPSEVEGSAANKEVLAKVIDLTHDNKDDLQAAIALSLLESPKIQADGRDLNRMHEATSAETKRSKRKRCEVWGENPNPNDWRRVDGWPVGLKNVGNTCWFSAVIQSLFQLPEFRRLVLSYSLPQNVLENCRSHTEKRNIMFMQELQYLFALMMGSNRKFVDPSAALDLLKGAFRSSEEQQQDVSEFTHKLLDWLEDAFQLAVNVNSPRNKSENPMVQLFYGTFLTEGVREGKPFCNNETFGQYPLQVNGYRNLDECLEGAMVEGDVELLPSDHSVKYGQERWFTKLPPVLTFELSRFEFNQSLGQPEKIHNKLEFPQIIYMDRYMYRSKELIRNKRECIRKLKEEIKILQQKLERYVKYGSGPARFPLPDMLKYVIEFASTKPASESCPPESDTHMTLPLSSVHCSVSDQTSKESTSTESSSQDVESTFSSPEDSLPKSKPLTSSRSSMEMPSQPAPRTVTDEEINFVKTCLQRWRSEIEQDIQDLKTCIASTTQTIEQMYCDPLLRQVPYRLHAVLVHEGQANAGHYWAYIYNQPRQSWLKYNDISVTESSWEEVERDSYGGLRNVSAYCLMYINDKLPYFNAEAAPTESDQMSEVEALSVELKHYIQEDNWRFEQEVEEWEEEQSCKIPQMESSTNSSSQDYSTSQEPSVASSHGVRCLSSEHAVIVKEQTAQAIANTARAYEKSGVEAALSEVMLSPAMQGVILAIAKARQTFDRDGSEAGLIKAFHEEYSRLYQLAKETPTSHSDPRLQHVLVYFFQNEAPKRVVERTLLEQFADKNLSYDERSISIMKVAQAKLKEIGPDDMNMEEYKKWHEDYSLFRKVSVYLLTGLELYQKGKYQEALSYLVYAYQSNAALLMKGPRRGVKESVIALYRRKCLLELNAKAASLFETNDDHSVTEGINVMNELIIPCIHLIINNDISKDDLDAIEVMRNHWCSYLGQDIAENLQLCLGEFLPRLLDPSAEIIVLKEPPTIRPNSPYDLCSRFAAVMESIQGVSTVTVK
Method in brief: as §1

Measured: log2 ratio of Biotin-Ahx-Ub-VS probe labelling

Cl.O=C(CCl)NCc1ccnc(Oc2ccccc2F)c1
inactive: USP19 -0.111 | USP22 -0.353 | USP24 -0.349 | USP25 -0.678 | USP28 -0.558
